# Experimental data published in ChEMBL document CHEMBL1857833, “Screening and optimization of specific chemical series against human African Trypanosomiasis (HAT)”.
# Hit rate of the full screen: of about 4,400 compounds, about 390 (8.9%) showed an effect of 50% or more. The entries come from a sample that favours strong results as a whole.
# Tested on: Trypanosoma brucei
# Test: DNDI: Inhibition of Human African Trypanosomiasis, SBRI 427, in vitro at 2 ug.mL-1
# Assay type: functional
row,Compound,% inhibition
1,O/N=C(\NCc1cc(F)cc(F)c1)c1cccnc1Oc1ccc(Cl)cc1,59%
2,O/N=C(\NCc1ccccn1)c1cccnc1Oc1ccc2oc3ccccc3c2c1,7%
3,N/C(=N\O)c1ccc(Oc2cccc3ccccc23)nc1,36%
4,Clc1ccc(-c2nc(CNCCCN3CCCC3)co2)c(Cl)c1,98%
5,COCC(C)NCc1coc(-c2cccc(C)c2)n1 (stereo not drawn),19%
6,Cc1ccc(/C(=N/O)NCc2ccco2)c(Oc2ccc(F)cc2)n1,22%
7,CSc1ccc(Oc2nc(C)ccc2/C(=N/O)NC(C)C)cc1,-8%
8,Cc1ccc(Oc2nc(C)ccc2/C(=N/O)NC2CCCCC2)c(C)c1,100%
9,CCOc1ccccc1CN/C(=N\O)c1ccc(C)nc1Oc1ccc(C)cc1C,99%
10,CCOc1ccccc1CN/C(=N\O)c1ccc(Oc2cc(C)cc(C)c2)nc1,28%
11,O=C(C1CCCO1)N1CCN(Cc2coc(-c3ccc(C(F)(F)F)cc3)n2)CC1 (stereo not drawn),4%
12,CCOc1cccc(-c2nc(CNC(CC)c3ccccc3)co2)c1 (stereo not drawn),27%
13,CN(Cc1coc(-c2cccc(F)c2)n1)Cc1cccc2ccccc12,-3%
14,CCOC(=O)C1CCCCN1Cc1coc(-c2ccccc2Br)n1 (stereo not drawn),-3%
15,CN(C)CCCNCc1coc(-c2ccc(F)cc2)n1,73%
16,Cc1ccccc1-c1nc(CN(CCN(C)C)Cc2ccccc2)co1,54%
17,Cc1ccccc1-c1nc(CNC23C[C@H]4C[C@@H](C2)C[C@@H](C3)C4)co1,49%

row,Compound,% inhibition
1,O/N=C(/c1ccnc(Oc2ccc(Cl)cc2)c1)N1CC=CCC1,8%
2,COC(=O)C1CCN(/C(=N\O)c2cccnc2OCC(F)(F)F)CC1,12%
3,Cc1cc(Oc2nc(C)ccc2/C(=N/O)N2CCN(c3ccccc3)CC2)cc(C(C)C)c1,5%
4,Cc1ccc(Oc2nc(C)ccc2/C(N)=N/O)c(C)c1,11%
5,Cc1ccc(/C(=N/O)N(C)C2CCCCC2)c(Oc2cccc(F)c2)n1,10%
6,Cc1ccc(/C(=N/O)NC2CCCCC2)c(OCc2cccc(F)c2)n1,-9%
7,Cc1cc(Oc2ccc(/C(=N/O)NCc3ccncc3)cn2)cc(C(C)C)c1,3%
8,C#CCN(C)Cc1coc(-c2ccc(C)cc2)n1,-1%
9,Cc1ccc(-c2nc(CN3CCN(c4ccc(F)cc4)CC3)co2)cc1,0%
10,CCOc1ccc(-c2nc(Cn3nc(N)cc3-c3ccccc3)co2)cc1,-17%
11,CCOc1cccc(-c2nc(CN(C)Cc3cc(OC)c(OC)c(OC)c3)co2)c1,18%
12,CCOc1ccc(-c2nc(CNC3CC(C)CC(C)(C)C3)co2)cc1 (stereo not drawn),99%
13,Cc1ccc(CCNCc2coc(-c3cccc(F)c3)n2)cc1,-9%
14,Cc1cc(Oc2ccc(/C(=N/O)NC3CCc4ccccc43)cn2)cc(C(C)C)c1 (stereo not drawn),35%
15,O/N=C(\NC1CCCCC1)c1ccnc(Oc2ccc(F)c(F)c2)c1,99%
16,COc1ccc(CNCc2coc(-c3ccc(C(F)(F)F)cc3)n2)c(OC)c1,11%
